# From PubChem BioAssay (EPA / NIEHS)
# Results filed as inconclusive are left out. Calls of active or inactive are those of the source. How the source made its calls: active means hit-call score of the fitted dose curve at least 0.9, where 1 is the maximum; inconclusive means response in the unintended direction; inactive means score below 0.9.
# Legend:
# [1] = target: human Vascular Endothelial Growth Factor Receptor 2 (VEGFR2), KDR (gene 3791) (UniProt P35968); experiment: NVS_ENZ_hVEGFR2: NovaScreen (NVS) Enzymatic Assay for human Vascular Endothelial Growth Factor Receptor 2 (VEGFR2) (AID 2283230)
# How it was run: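 Cell-free recombinant VEGFR2 kinase, fluorescent substrate with electrophoretic mobility-shift separation; read 1 h after dosing. Screened at 25 uM in duplicate, hits to concentration-response up to 50 uM; loss-of-signal versus DMSO.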
# [2] = NVS_GPCR_bNPY_NonSelective: NovaScreen (NVS) G Protein-Coupled Receptor Assay for bovine Neuropeptide Y (NPY) Receptor, Non-selective Binding (AID 2283245)
# How it was run: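 Bovine hippocampal membranes incubated 1 hour with radioligand and test chemical. Bound ligand measured by filter-based scintillation counting. Single-concentration screen at 25 uM in duplicate, then concentration-response up to 50 uM.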
# [3] = target: sheep Cyclooxygenase-1 (Cox1), PTGS1 (gene 443551) (UniProt P05979); experiment: NVS_ENZ_oCOX1: NovaScreen (NVS) Enzymatic Assay for sheep Cyclooxygenase-1 (Cox1) (AID 2283239);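 further: actives reduce cyclooxygenase activity so potencies are for inhibitors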
# How it was run: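 Absorbance read-out of cyclooxygenase activity in a cell-free preparation from sheep seminal vesicles, taken 0.66 hour after dosing. Initial testing was in duplicate at 25 uM, and confirmatory testing was run in concentration series.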
# [4] = target: rat Catechol-O-Methyl Transferase (COMT), Comt (gene 24267) (UniProt P22734); experiment: NVS_ENZ_rCOMT: NovaScreen (NVS) Enzymatic Assay for rat Catechol-O-Methyl Transferase (COMT) (AID 2283235)
# How it was run: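 Cell-free enzyme activity with protein extracted from rat dorsal striatum, measured by HPLC with absorbance detection. Compounds screened at 25 uM in duplicate; actives then run in concentration-response up to 50 uM, loss of signal versus DMSO.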
# [5] = test system: bovine Angiotensin II Receptor Type 2 (AT2), gene 407157; experiment: NVS_GPCR_bAT2: NovaScreen (NVS) G Protein-Coupled Receptor Assay for bovine Angiotensin II Receptor Type 2 (AT2) (AID 2283240)
# How it was run: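 Radioligand displacement on bovine cerebellar membranes, 1 hour incubation, filter-based scintillation counting; loss of signal vs DMSO. Duplicate single-point screen at 25 uM, then concentration-response to 50 uM maximum.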
# [6] = target: Adenosine receptor A1 (Bos taurus) (UniProt P28190); experiment: NVS_GPCR_bAdoR_NonSelective: NovaScreen (NVS) G Protein-Coupled Receptor Assay for bovine Adenosine Receptor (AdoR), Non-selective Binding (AID 2283244)
# How it was run: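 Bovine striatal membranes, radioligand displacement binding, 1 h after dosing, filter-based scintillation counting. Screened in duplicate at 25 uM, then concentration-response up to 50 uM; loss of specific binding relative to DMSO.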
# [7] = target: sheep Cyclooxygenase-2 (Cox2), PTGS2 (gene 443460) (UniProt P79208); experiment: NVS_ENZ_oCOX2: NovaScreen (NVS) Enzymatic Assay for sheep Cyclooxygenase-2 (Cox2) (AID 2283231)
# How it was run: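 Enzyme extracted from ovine placenta tested cell-free; activity read colorimetrically by absorbance 0.66 hour after dosing. Primary screen in duplicate at 25 uM; hits rerun as concentration series to 50 uM, loss of signal versus DMSO baseline.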
# [8] = target: rabbit Imidazoline 2 Central (I2C), CKB (gene 100009085) (UniProt P00567); experiment: NVS_ENZ_rabI2C: NovaScreen (NVS) Enzymatic Assay for rabbit Imidazoline 2 Central (I2C) (AID 2283228)
# Protocol: NVS_ENZ_rabI2C is a biochemical, single-readout assay that uses extracted gene-proteins from Rabbit brain membranes in a tissue-based cell-free assay. Measurements were taken 1.5 hours after chemical dosing in a 48-well plate.NVS_ENZ_rabI2C is one of one assay component(s) measured or calculated from the NVS_ENZ_rabI2C assay. It is designed to make measurements of enzyme activity, a form of enzyme reporter, as detected with scintillation counting signals by Filter-based radiodetection technology.Data from the assay component NVS_ENZ_rabI2C was analyzed into 1 assay endpoint. This assay endpoint, NVS_ENZ_rabI2C, was analyzed in the positive analysis fitting direction relative to DMSO as the negative control and baseline of activity. Using a type of enzyme reporter, loss-of-signal activity can be used to understand changes in the enzymatic activity as they relate to the gene CKB. Furthermore, this assay endpoint can be referred to as a primary readout, because this assay has produced multiple assay endpoints where this one serves a enzymatic activity function. To generalize the intended target to other relatable targets, this assay endpoint is annotated to the oxidoreductase intended target family, where the subfamily is imidazoline receptor.
# Binding assays used specific radioligands (tritiated, iodinated) with non-radioactive competitive displacement ligands in agonist or antagonist protocols (as indicated) and various reference compounds and inhibitors to titrate specific binding to receptors and transporters. Most enzyme assays (CYPs, kinases, phosphatases, proteases, HDACs) used recombinant protein and specific substrates (fluorescence mostly, some colorimetric and radioactive) and inhibitors, followed by a biochemical separation of substrate and product. All assays for the biochemical HTS were initially run in duplicate at a single concentration (10 uM for CYP450 assays and 25 uM for all others). Assay-chemical combinations meeting a pre-defined threshold (e.g., 30% inhibition and other criteria defined below) were then run in singleton concentration-response format with maximum concentration of 20 uM for CYPs and 50 uM for all others. Each assay was run with positive and negative controls, and concurrent controls on every plate. The follow-up (secondary) screen tested active chemical-pairs in concentration series, as well as a few additional assays not tested in the primary screen, some selected negative inactives, and several cases re-run in the concentration series for confirmatory purposes.
# [9] = target: bovine Dopamine Receptor (DR), Non-selective Binding, DRD1 (gene 281125) (UniProt Q95136); experiment: NVS_GPCR_bDR_NonSelective: NovaScreen (NVS) G Protein-Coupled Receptor Assay for bovine Dopamine Receptor (DR), Non-selective Binding (AID 2283241)
# How it was run: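 Bovine striatal membranes; radioligand displacement read by filtration and scintillation counting 1 h after dosing, loss of signal vs DMSO. Screened in duplicate at 25 uM, then concentration-response for hits.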
# Sequence of human Vascular Endothelial Growth Factor Receptor 2 (VEGFR2), KDR (gene 3791) (P35968 whole entry, looked up): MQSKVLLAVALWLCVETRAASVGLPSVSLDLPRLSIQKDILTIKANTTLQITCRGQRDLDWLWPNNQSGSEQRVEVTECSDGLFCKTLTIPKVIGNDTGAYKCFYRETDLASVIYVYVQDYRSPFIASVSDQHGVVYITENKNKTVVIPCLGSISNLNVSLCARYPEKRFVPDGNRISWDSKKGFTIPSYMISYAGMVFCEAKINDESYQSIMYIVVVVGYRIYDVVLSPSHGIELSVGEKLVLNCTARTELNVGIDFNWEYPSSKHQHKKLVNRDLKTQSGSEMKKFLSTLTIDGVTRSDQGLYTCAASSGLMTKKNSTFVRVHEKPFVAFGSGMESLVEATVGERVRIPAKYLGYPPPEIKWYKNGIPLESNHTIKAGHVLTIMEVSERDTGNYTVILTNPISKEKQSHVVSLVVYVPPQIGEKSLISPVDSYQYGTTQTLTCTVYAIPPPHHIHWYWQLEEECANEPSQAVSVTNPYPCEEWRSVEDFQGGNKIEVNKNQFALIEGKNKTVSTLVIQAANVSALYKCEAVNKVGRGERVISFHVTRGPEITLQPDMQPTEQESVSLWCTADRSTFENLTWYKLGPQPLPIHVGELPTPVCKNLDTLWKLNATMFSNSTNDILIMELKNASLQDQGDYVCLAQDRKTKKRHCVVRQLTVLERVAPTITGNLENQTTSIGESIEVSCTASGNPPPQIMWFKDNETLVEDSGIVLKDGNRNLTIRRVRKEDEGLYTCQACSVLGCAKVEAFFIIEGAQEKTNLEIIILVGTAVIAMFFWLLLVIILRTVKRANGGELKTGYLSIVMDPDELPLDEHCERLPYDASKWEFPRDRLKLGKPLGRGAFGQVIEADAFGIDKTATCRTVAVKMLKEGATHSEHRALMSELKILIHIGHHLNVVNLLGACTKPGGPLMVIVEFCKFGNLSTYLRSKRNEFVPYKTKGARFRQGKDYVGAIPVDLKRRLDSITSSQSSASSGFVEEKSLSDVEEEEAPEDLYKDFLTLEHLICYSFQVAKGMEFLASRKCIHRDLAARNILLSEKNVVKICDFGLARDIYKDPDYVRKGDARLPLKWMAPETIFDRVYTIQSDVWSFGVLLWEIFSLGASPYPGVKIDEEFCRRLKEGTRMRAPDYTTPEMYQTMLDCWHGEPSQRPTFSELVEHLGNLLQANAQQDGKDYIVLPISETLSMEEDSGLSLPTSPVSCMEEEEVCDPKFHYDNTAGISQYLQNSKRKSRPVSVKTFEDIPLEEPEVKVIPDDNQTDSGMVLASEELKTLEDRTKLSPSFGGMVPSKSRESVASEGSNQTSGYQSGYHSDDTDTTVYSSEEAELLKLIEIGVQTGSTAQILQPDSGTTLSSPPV
# Sequence of sheep Cyclooxygenase-1 (Cox1), PTGS1 (gene 443551) (P05979 whole entry, looked up): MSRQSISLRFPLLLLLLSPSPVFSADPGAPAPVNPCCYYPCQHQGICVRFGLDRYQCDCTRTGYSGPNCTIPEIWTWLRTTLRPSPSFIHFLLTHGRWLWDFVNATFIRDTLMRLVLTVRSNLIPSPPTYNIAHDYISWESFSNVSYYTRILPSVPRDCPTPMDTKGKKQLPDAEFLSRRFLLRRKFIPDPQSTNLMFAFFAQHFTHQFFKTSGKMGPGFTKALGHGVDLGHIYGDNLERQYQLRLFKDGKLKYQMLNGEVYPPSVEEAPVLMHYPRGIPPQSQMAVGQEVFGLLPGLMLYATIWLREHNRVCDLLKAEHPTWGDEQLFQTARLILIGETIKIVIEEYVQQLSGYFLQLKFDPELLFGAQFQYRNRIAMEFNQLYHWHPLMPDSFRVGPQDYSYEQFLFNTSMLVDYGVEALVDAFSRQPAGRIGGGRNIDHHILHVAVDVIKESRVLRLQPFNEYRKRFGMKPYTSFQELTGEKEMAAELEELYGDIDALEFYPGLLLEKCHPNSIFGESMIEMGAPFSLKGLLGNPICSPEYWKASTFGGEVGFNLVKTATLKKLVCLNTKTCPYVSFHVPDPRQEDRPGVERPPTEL
# Sequence of sheep Cyclooxygenase-2 (Cox2), PTGS2 (gene 443460) (P79208 whole entry, looked up): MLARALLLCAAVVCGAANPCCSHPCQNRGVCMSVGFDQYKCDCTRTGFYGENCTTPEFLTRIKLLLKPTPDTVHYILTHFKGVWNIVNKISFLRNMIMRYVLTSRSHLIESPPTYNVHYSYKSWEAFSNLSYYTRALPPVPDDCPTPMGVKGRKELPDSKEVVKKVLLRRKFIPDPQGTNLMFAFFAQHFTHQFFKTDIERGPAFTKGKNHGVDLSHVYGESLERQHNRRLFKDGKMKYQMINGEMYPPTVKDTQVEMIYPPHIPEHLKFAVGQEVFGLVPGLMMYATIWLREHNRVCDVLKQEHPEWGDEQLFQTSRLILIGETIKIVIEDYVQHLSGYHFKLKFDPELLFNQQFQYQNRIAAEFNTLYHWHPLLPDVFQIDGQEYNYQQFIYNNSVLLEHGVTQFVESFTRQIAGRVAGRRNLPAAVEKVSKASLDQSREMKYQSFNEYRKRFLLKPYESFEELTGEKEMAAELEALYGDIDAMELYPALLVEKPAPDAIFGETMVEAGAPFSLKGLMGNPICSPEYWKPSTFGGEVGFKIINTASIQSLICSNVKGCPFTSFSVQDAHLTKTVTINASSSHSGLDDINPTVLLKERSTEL
# Sequence of bovine Dopamine Receptor (DR), Non-selective Binding, DRD1 (gene 281125) (Q95136 whole entry, looked up): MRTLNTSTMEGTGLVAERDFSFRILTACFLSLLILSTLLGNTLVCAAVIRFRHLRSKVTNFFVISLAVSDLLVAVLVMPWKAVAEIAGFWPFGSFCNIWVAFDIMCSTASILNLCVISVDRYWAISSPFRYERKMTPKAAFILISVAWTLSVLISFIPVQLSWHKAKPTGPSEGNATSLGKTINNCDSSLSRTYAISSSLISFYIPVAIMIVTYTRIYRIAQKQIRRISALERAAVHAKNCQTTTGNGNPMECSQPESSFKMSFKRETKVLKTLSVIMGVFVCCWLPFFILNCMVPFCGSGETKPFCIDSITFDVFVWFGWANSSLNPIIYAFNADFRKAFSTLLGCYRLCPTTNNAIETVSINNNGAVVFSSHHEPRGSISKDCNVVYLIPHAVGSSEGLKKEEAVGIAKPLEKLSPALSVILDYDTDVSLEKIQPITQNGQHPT
# Sequence of rabbit Imidazoline 2 Central (I2C), CKB (gene 100009085) (P00567 whole entry, looked up): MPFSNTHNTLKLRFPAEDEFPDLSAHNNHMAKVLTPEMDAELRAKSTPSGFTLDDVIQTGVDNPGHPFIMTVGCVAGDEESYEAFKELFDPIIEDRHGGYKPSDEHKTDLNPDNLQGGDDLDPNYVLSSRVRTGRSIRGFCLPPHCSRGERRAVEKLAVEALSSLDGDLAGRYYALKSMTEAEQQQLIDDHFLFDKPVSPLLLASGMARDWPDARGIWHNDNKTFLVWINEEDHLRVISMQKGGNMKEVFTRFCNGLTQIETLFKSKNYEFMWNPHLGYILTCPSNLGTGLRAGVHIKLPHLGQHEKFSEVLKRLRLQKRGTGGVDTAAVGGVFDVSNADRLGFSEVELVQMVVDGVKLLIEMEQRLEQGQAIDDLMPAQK
# Sequence of Adenosine receptor A1 (Bos taurus) (P28190 whole entry, looked up): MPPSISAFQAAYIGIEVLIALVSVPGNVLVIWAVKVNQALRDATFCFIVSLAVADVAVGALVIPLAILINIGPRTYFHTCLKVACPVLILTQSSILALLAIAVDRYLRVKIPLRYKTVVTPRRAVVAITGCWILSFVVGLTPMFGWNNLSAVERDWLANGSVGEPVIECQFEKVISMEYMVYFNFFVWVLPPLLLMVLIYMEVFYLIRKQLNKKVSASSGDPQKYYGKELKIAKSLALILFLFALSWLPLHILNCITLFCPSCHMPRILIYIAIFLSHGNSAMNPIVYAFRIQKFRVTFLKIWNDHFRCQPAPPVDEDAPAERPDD
# Sequence of rat Catechol-O-Methyl Transferase (COMT), Comt (gene 24267) (P22734 whole entry, looked up): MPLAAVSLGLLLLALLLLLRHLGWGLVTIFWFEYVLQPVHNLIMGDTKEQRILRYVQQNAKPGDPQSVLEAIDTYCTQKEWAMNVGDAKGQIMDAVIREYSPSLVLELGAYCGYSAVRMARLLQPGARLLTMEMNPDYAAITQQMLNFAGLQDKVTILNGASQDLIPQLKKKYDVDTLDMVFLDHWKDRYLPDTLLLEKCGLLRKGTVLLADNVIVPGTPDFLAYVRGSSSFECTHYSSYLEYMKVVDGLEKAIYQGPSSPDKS
structure (smiles),measurement,setting,value
CCN(Cc1cccnc1)C(=O)c1cccc(Cl)c1[C@]1(C)C(=O)N(Cc2ccc(OC)cc2OC)c2ccc(Cl)cc21,outcome,[1],inactive
same,outcome,[2],inactive
Oc1ccc2ccccc2c1,AC50,[3],5.35 µM (active)
O=C1O[C@H]([C@@H](O)CO)C(O)=C1O,AC50,[4],11.5 µM (active)
Cc1occc1C(=O)Nc1ccc(C(=O)N2CCC(F)(F)/C(=C\C(=O)N3CCC(N4CCCCC4)CC3)c3ccccc32)cc1,AC50,[5],3.76 µM (active)
CCCCCCCCCC(=O)O,outcome,[6],inactive
CCOC(=O)O[C@H](C)OC(=O)c1ccc2c(c1)cc(C(=O)NC1CCN(C(C)C)CC1)n2Cc1cc(-c2ccc(Cl)s2)on1,AC50,[2],23.6 µM (active)
CC[C@H](NC(=O)c1cc(F)ccc1NS(=O)(=O)c1cccc2cccnc12)c1ccccc1,outcome,[3],inactive
OCCO,outcome,[1],inactive
O=CCCCC=O,AC50,[7],15.4 µM (active)
COc1cccc([C@H](O)C2CCN(CCc3ccc(F)cc3)CC2)c1OC,AC50,[8],12.7 µM (active)
same,AC50,[9],5.96 µM (active)
O=C1c2ccccc2C(=O)N1CCc1noc(-c2ccc(CN3CCCCCC3)s2)n1,AC50,[8],7.93 µM (active)
same,outcome,[3],inactive
same,outcome,[5],inactive
same,AC50,[9],14.6 µM (active)
CO[C@H]1/C=C/O[C@@]2(C)Oc3c(C)c(O)c4c(O)c(c(/C=N/N5CCN(C)CC5)c(O)c4c3C2=O)NC(=O)/C(C)=C\C=C\[C@H](C)[C@H](O)[C@@H](C)[C@@H](O)[C@@H](C)[C@H](OC(C)=O)[C@@H]1C,AC50,[7],7.74 µM (active)
same,AC50,[3],3.36 µM (active)
COc1cc(C(=O)NC2CCN(C)CC2)ccc1Nc1ncc2c(n1)N(C1CCCC1)CC(F)(F)C(=O)N2C,outcome,[1],inactive
same,AC50,[7],15.2 µM (active)
same,AC50,[5],14 µM (active)
same,AC50,[9],11.2 µM (active)
